Assay outcomes (PubChem BioAssay)
AmpC detergent – inhibitors of E. coli AmpC beta-lactamase with detergent. actives 0.041% (n = 370,000). AmpC hydrolysis of nitrocefin, absorbance 480 nm, 0.01% Triton. Potency, µM (doses to about 114 µM), for inactives: at the highest dose activity change, negative = inhibition, actives largely listed as inhibitors;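 note: 0% = no-compound wells and -100% = no-enzyme wells; nearly all actives have a fitted effect of over 25% in size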
Target sequence (P00811 whole entry, looked up): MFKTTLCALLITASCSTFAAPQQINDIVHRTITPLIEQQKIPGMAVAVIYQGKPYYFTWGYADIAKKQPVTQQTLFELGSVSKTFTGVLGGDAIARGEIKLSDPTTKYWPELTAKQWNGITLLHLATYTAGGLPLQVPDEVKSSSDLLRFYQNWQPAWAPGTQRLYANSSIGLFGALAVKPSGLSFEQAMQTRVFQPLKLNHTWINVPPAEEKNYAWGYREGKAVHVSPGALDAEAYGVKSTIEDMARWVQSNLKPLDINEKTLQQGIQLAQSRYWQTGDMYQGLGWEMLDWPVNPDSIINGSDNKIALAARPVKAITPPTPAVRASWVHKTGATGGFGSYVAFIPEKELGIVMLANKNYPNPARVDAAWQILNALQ
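20 mM phosphate pH 7.0 + 0.01% (detergent screen) or 0.0001% Triton X-100; 5.3 nM AmpC reagent; cpd preinc 15 min RT; nitrocefin (800 uM stock) to start; A480 q20 s × 4 min; Activity was normalised to no-enzyme and no-compound control wells.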
AmpC inh no detg – blocks E. coli AmpC beta-lactamase in detergent-free assay | AmpC nitrocefin hydrolysis, absorbance 480 nm, 0.0001% Triton | P00811 | AID 485341 | actives 0.52% (n = 330,000) | Potency, µM (doses to about 57.1 µM), inactives show top-dose activity change, negative = inhibition, most hits filed as inhibitors;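 note: plate controls were no compound for no effect and no enzyme for full effect; nearly all actives have a fitted effect of over 20% in size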
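AmpC (5.3 nM in the dispensed reagent) in 20 mM phosphate pH 7.0 with 0.01% (detergent screen) or 0.0001% Triton X-100 was preincubated with compounds for 15 min at room temperature. Nitrocefin was then added from an 800 uM solution, and hydrolysis was followed at 480 nm.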
Sm TGR inh – blocks Schistosoma mansoni thioredoxin glutathione reductase; actives 3% (n = 360,000); purified TGR, DTNB reduction, TNB absorbance 405 nm; AID 485364; Potency, µM (highest dose often 114 µM), without a hit: at the top dose activity change, negative = inhibition, hits mostly inhibitors; note: nearly all actives have a fitted effect of over 60% in size
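Kinetic colorimetric format: TGR-catalysed, NADPH-driven DTNB reduction monitored via TNB absorbance. Enzyme dispensed at 20 nM; compound exposure 15 min at room temperature before reaction start.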
Numbers without * were called inactive; u = inconclusive; x = not tested or not shown; ! = not confirmed by another sample; [ ] = dose if it differs, or a comment. Shown are actives, neighbours in structure and some others; about 3.3% of the full set was active somewhere. Calls come from the whole dose curve; as a rule, active = well fitted curve in the direction sought with a large enough effect; inconclusive = small, poorly fitted or top-dose-only effect, or another doubt; inactive = no such curve, though single readings can be large; an effect the other way counts as inactive or inconclusive. Unless noted, % is set by controls: 0 for no effect and ±100 for the full control effect; potency is the fitted concentration of half-maximal effect.

SMILES	AmpC detergent	AmpC inh no detg	Sm TGR inh
CC(=O)c1ccc(NC(=O)CCc2c(C)nn(-c3ccc4nnc(C)n4n3)c2C)cc1	0.8%	x	-2.3%
COc1ccc(CNC(=O)CCS(=O)(=O)c2cc(Br)cc3c2N(C(=O)C2CC2)CC3)cc1	13.9%	x	u
O=C(CCCn1c(=O)c2cccn2c2ccccc21)Nc1cccc(Cl)c1	-3.4%	x	-9.0%
Cc1nc2ccc(NC(=O)c3cc([N+](=O)[O-])cc([N+](=O)[O-])c3Cl)cc2s1	-12.5%	-27.2%	0.501µM*
CCC(=O)NC(C)c1cc(Cl)c2cccnc2c1O (stereo not drawn)	-3.1%	-6.7%	-4.2%
Cn1c(-[n+]2c(-c3ccccc3)cc(-c3ccccc3)cc2-c2ccccc2)nc2cc([N+](=O)[O-])ccc21	-7.6%	-1.7%	44.7µM*
Cc1nc2c(C(=O)NCc3ccccc3Cl)c[nH]n2c(=O)c1Cc1cccc(Cl)c1	-4.9%	x	-2.9%
CCOC(=O)c1cc(-c2ccc(C)cc2)n(CC(=O)Nc2ccccc2F)c1C	2.3%	x	5.3%
CCOC(=O)c1c(C)[nH]c(C)c1C(=O)COC(=O)/C=C/c1ccc(OC)cc1	0.0%	-12.9%	-3.9%
CC(=O)N1CCN(CC(=O)Nc2ccc(Cl)c(S(=O)(=O)N(C)C)c2)CC1	u	-17.6%	-8.3%
O=c1[nH]c2cc3c(cc2cc1CN(Cc1cccnc1)Cc1nnnn1Cc1ccco1)OCCO3	u	3.1%	14.1µM*
Cc1ccc2nc(-c3cc(N)cc(N)c3)oc2c1	-3.4%	6.2%	50.1µM*
COc1cc(/C=C(/C#N)c2ccc(F)cc2)ccc1Oc1ccc([N+](=O)[O-])cn1	-18.9%	28.2µM*	-15.1%
COc1cc(C(=O)NC(=S)Nc2ccc3[nH]c(=O)[nH]c3c2)cc(OC)c1OC	-4.6%	-0.4%	0.6%
CCN=c1scc(C)n1/N=C/c1cc(Br)c(O)c(Br)c1	-14.3%	-26.8%[11.4 µM]	u
Cc1ccc(NC(=O)CN2C(=O)S/C(=C/c3ccc(O)c([N+](=O)[O-])c3)C2=O)cc1C	50.1µM*	-48.7%	-20.1%
CCOc1ccc(C(c2c(O)cc(C)n(CCOC)c2=O)N2CCN(c3ccccc3)CC2)cc1 (stereo not drawn)	3.6%	x	6.31µM*
COc1ccccc1NC(=O)C1=C(C)Nc2nnnn2C1c1ccccc1OC (stereo not drawn)	u	-13.1%	-3.7%
CC(C)(C)NS(=O)(=O)c1ccc(Oc2ncc(C(F)(F)F)cc2Cl)cc1	-5.4%	5.01µM*	-0.6%
Cc1oc(=O)c(NC(=O)c2ccccc2)cc1C(N)=O	-10.3%	-18.4%	-1.0%
COc1ccc(C(=O)Oc2c(Sc3ccc(Cl)cc3)c(C)nn2C(C)(C)C)cc1OC	5.8%	x	6.1%
CCOc1ccc(CNC(=O)Cc2ccc(NC(=O)N3CCSc4ncccc43)cc2)cc1	16.5%	x	1.0%
CCCNC(=O)c1ccc2nc(CCc3ccccc3)oc2c1	-1.1%	x	8.1%
COc1ccc(C(=O)/C=C/Sc2nc3ccccc3o2)cc1	2.0%	-25.8%	0.316µM*
COc1cc(NC(=O)c2cnn(-c3cccc(F)c3)c2C2CCNCC2)cc(OC)c1OC	12.8%	x	1.4%
SMILES	AmpC detergent	AmpC inh no detg	Sm TGR inh
CSc1nnc(CNS(=O)(=O)c2ccc(Br)cc2)n1C	-13.0%	-8.3%	10.4%
N[C@@H](Cc1cc(I)c(Oc2ccc(O)c(I)c2)c(I)c1)C(=O)O	u	3.16µM*!	50.1µM*!
COc1ccc(NS(=O)(=O)c2ccc(NC(=S)NC(=O)c3ccc(Br)cc3)cc2)nn1	-9.5%	-40.1%	39.8µM*
CCC(C)NC(=O)CSc1nc2n[nH]c(C)c2c(=N)n1-c1cc(Cl)ccc1C (stereo not drawn)	-0.8%	x	-1.4%
CCOC(=O)c1cc(-c2ccccc2)n(CCC(=O)Nc2ccc(C(F)(F)F)cc2)c1C	18.7%	x	6.8%
Cc1ccccc1-c1nc(C(N)=O)c2c(n1)n(-c1ccc3c(c1)OCO3)c(=O)n2C	12.0%	x	-13.4%
Cc1ccc2cc(C(c3nnnn3Cc3ccccc3)N3CCc4ccccc43)c(=O)[nH]c2c1C (stereo not drawn)	-1.0%	4.1%	u
Cc1ccc(OCC(=O)OCc2cc(=O)n3ccsc3n2)cc1C	17.1%	x	5.3%
Cn1cccc1CC(=O)N/N=C/C=C/c1ccco1	0.6%	-9.1%	11.2µM*
Cc1cc2cc(C(c3nnnn3Cc3ccco3)N3CCc4ccccc43)c(=O)[nH]c2cc1C (stereo not drawn)	u	-41.5%	u
COC(=O)c1c(C)sc(-c2c(-c3ccc(OC)c(F)c3)[nH]c3c2c(=O)n(C)c(=O)n3C)c1O	10.1%	x	-11.3%
CCN1c2ccccc2-c2nc(SCC(=O)Nc3cccc(C)c3C)ncc2S1(=O)=O	0.1%	x	-0.1%
COc1cc(C(=O)Sc2ccc(C)cc2)cc(OC)c1OC	-4.8%	10.6%	-21.2%
